Source: PubChem (several laboratories)
Rows were chosen to be rich in hits. Some 2% of all compounds tested hit in one or more screens of this group.
ADAM10 inh – ADAM10 inhibition, QFRET primary screen; recombinant ADAM10, EDANS/DABCYL FRET peptide cleavage, 3 h; actives 0.62% (n = 370,000); inhibition, % at 7 µM; AID 720582;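 active = inhibition above a per-campaign cutoff equal to the mean of compounds falling between control-based bounds plus 3 SD, cut at about 20% in these data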;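 note: 0% = DMSO wells while the 100% control is not disclosed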
GC-A act – GC-A (human) enzyme activation. HEK293 GC-A cells, cGMP TR-FRET, EC30 ANP; 0% at EC30 ANP, 100% saturating ANP. AID 1671463. actives 0.14% (n = 370,000). P16066. activation, % at 10 µM; in the data active = activation above about 40%
ADAM17 inh – inhibits human ADAM17; P78536; recombinant ADAM17, EDANS/DABCYL FRET peptide cleavage; inhibition, % at 6.95 µM; actives 0.83% (n = 370,000); AID 720648;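 active = inhibition above the mean of compounds lying between control limits plus 3 SD, set per campaign, cut at about 8.5% in these data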;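 note: 0% = DMSO-only wells as the low control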
NPR2 activator – GC-B (human) receptor activation | P20594 | HEK293-GC-B cells, CNP EC30, cGMP TR-FRET; 0% at EC30 CNP, 100% saturating CNP | activation, % at 10 µM | actives 0.11% (n = 370,000);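 active = activation at 10 µM reaching about 35% in either raw or pattern-adjusted values, limit read from the data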
FAS TE block – FAS thioesterase (human) inhibition. actives 0.67% (n = 360,000). P49327. recombinant FAS-TE, OMFH fluorogenic substrate, fluorescence endpoint. inhibition, % at 15 µM. AID 602261;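 active = compounds whose normalised, plate-corrected inhibition of enzyme fluorescence in the single-dose primary screen is 50% or more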;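 note: 0% = DMSO with enzyme and 100% = substrate without enzyme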
ADAM10 confirm – confirmation of inhibitors of human ADAM10. shares compounds with ADAM10 inh. ADAM10 QFRET peptide cleavage, EDANS fluorescence. inhibition, % at 6.95 µM. actives 1% (n = 2,100). AID 743208;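 active = inhibition above about 20% chosen separately for each screening run, limit read from the data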;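 note: 0% = DMSO wells and 100% = marimastat wells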
ADAM17 counter – ADAM17 inhibition, counter-screen for ADAM10 exosite hits. shares compounds with ADAM10 inh. ADAM17 QFRET peptide cleavage, EDANS fluorescence. inhibition, % at 6.95 µM. actives 0.5% (n = 2,100);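 active = mean triplicate inhibition above the solvent-only control wells' mean plus 3 SD, cut at about 12% in these data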;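 note: 0% = DMSO wells and 100% = marimastat wells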
* marks the source's active call; other numbers are inactive results; . = no result shown.

SMILES	ADAM10 inh	GC-A act	ADAM17 inh	NPR2 activator	FAS TE block	ADAM10 confirm	ADAM17 counter
O=C1OCCN1C(=O)[C@H]1[C@H](c2ccc([N+](=O)[O-])cc2)C(c2cccc(Cl)c2)=NN1c1ccccc1	42*	-2	17*	-1	89*	13	5
c1ccc(CCc2ccncc2)cc1	-11	2	-1	4	-5	.	.
O=C(/C=C/c1ccccc1)NC(NC(=S)Nc1cccc(O)c1)C(Cl)(Cl)Cl (centres undefined)	21*	0	6	3	15	8	2
CCCNS(=O)(=O)c1ccc(CCC(=O)Nc2cc(Cl)ccc2Oc2ccccc2)cc1	21*	5	7	-4	32	5	3
Cc1ccc(S(=O)(=O)Nc2ccc(NC(=O)Nc3ccc(F)cc3F)cc2)cc1	20*	-11	8	-3	13	4	1
CC(C)Cc1ccc(C(C)C(=O)Nc2ccc(O)cc2)cc1 (centres undefined)	21*	-2	5	-2	19	1	1
O=C(NC12CC3CC(CC(C3)C1)C2)c1cnccn1	-2	2	-1	7	-9	.	.
Cn1c(N/N=C/c2cccs2)nc2c1c(=O)n(Cc1ccccc1)c(=O)n2C	26*	9	5	10	-13	9	5
CCc1ccccc1N(CC(=O)NCc1ccco1)C(=O)CCC(=O)Nc1nccs1	88*	-12	-7	-3	5	1	-1
COc1ccccc1NC(=O)C1=C(C)Nc2nc(-c3ccccc3)nn2C1c1ccccn1 (centres undefined)	67*	1	2	-7	-1	1	0
Cc1cc(S(=O)(=O)N(Cc2ccc(C(C)C)cc2)CC2CCCO2)ccc1-n1cnnn1 (centres undefined)	24*	-4	5	0	35	5	1
Cc1ccc(Cc2c(-c3ccco3)nc3ccc(C)cn23)cc1	-32	10	-6	13	8	.	.
O=C(CCn1c(=O)oc2ccccc21)N1CCN(C(c2ccccc2)c2ccccc2)CC1	27*	-13	4	-4	21	3	2
COc1cccc(-c2ncn(CCc3ccccc3OC)c2CC(C)C)c1	18	-8	6	-7	.	.	.
O=C(Cc1ccc(NC(=O)C2CCCN(C(=O)C3CCCCC3)C2)cc1)Nc1ccc(C(=O)N2CCOCC2)cc1 (centres undefined)	1	4	3	-3	-3	.	.
O=[N+]([O-])c1cccc(C2NCC(c3ccccc3Cl)c3c2[nH]c2ccccc32)c1 (centres undefined)	21*	22	5	-8	28	5	3
O=C(Nc1ccc2[nH]c(=S)sc2c1)Nc1ccccc1F	24*	-3	-3	-2	2	6	2
Fc1ccc(CNCc2ccco2)cc1	20*	-1	8	1	-2	-1	0
COc1ccc(NC(C)C(=O)N/N=C/c2cc(Br)ccc2OC)cc1 (centres undefined)	8	-3	0	-3	5	.	.
COc1ccc(S(=O)(=O)N(CC(=O)Nc2ccc(S(=O)(=O)N3CCOCC3)cc2)c2ccccc2)cc1	24*	-2	8	-1	10	2	1
O=C(Nc1ccc(C(F)(F)F)cc1)c1ccccc1	15	-2	2	0	-1	.	.
COc1cc(-c2cc(-c3ccc(O)cc3)nc(N)c2C#N)ccc1O	-77	1	-27	2	0	.	.
CC[C@@]1(c2ccc(C)cc2)C(=O)N(C(=O)OC(C)C)N1C(=O)OC(C)C	4	-26	5	-20	.	.	.
COCCNC(=O)[C@@]1(C)C=C[C@@H](Cc2ccccc2)N1C(=O)c1ccccc1	-3	3	-1	9	-13	.	.
O=C(COC(=O)Cc1c(Cl)cccc1Cl)Nc1ccccc1-c1ccccc1	23*	-1	8	-10	26	3	2
SMILES	ADAM10 inh	GC-A act	ADAM17 inh	NPR2 activator	FAS TE block	ADAM10 confirm	ADAM17 counter
O=S(Cc1ccc(Br)cc1)Cc1nnc(SCc2ccc(Br)cc2)n1-c1ccccc1 (centres undefined)	22*	-13	8	-8	38	6	2
O=C(Cc1ccccc1F)N1CCC(n2nnc3ncccc32)CC1	-9	3	-2	-6	.	.	.
Nc1cccc(CCc2ccncc2)c1	21*	2	0	2	-4	0	0
Cc1ccc(S(=O)(=O)NC2c3cccc4cccc(c34)C2Sc2n[nH]c(N)n2)cc1 (centres undefined)	-1	0	4	-4	-31	.	.
Cc1ccc(C(=O)Oc2cccc(-n3cnnn3)c2)cc1	-3	7	-1	0	31	.	.
O=C(Nc1cccc(Cl)c1)OCCOC(=O)Nc1cccc(Cl)c1	21*	-9	8	-6	29	4	2
COc1ccc(-c2nn(-c3ccccc3)cc2CNC(=O)c2cccc([N+](=O)[O-])c2)cc1	21*	0	8	0	31	4	1
CSc1nnc(CSCc2ccc(Cl)cc2Cl)n1-c1ccccc1	23*	-26	5	-10	25	0	0
COC(=O)[C@]12C[C@H](CC(=O)NCc3cccc(C(F)(F)F)c3)C(=O)N(Cc3ccc(Cl)cc3Cl)C1=C[C@H](C(C)(C)C)O[C@@H]2C	2	-3	-1	-2	.	.	.
Nc1[nH]c(C(=O)c2ccccc2)c(-c2ccc3c(c2)OCO3)c1C(=O)NCCc1c[nH]c2ccccc12	27*	-3	8	1	.	6	3
COc1ccc2nc(SCC(=O)Nc3ccc(S(=O)(=O)N4CCCC4)cc3)c(C#N)cc2c1	72*	0	-4	-6	34	20*	10
COc1ccc(N2CCN(C(=O)c3ccc(C(C)(C)C)cc3)CC2)cc1	88*	1	-5	-5	2	1	0
Cc1c(NC(=O)C2CCCN(S(=O)(=O)c3ccc(C(C)(C)C)cc3)C2)c(=O)n(-c2ccccc2)n1C (centres undefined)	-5	1	0	6	.	.	.
Cc1ccccc1C1CCC2(CCC(=O)N2CC[C@@H](O)c2ccccc2)CC1 (some centres undefined)	-4	-4	-2	-5	.	.	.
Fc1ccccc1-c1n[nH]c(=S)n1N=Cc1cccc(OCc2ccccc2)c1	11	-2	6	0	.	.	.
